Shown are actives, neighbours in structure and some others; about 1.4% of the full set was active somewhere.
PGE2 EP2 inh = blocks the human prostaglandin E2 receptor EP2; P43116; 0.52% of 260,000 active; AID 1422; C6 glioma cells expressing human EP2, cAMP TR-FRET; cells stimulated with saturating PGE2; inhibition, % at 25 µM;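 active means percent inhibition above 40 after rounding to a whole number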;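 further: rat C6 glioma host cells with rolipram phosphodiesterase inhibitor present; the protocol text gives 20 µM as final concentration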
Target sequence (P43116 whole entry, looked up): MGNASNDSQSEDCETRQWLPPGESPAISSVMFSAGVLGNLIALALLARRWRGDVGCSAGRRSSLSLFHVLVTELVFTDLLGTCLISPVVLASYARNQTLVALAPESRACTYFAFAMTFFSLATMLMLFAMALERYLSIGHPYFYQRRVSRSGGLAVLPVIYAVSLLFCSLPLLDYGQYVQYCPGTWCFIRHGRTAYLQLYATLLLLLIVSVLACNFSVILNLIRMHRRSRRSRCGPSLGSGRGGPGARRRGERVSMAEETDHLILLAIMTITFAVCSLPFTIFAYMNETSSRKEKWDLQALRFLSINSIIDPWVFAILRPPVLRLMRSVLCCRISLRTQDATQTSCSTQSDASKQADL
EP2 mod = modulates human prostaglandin E2 receptor EP2 signaling | P43116 | EP2-expressing cells, cAMP HTRF FRET, PGE2 co-stimulation | induction, % at 25 µM | 0.83% of 260,000 active | AID 940;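 active means compounds whose cAMP rise, as percent of the full-agonist control response, exceeds 60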;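 further: rat C6 glioma line stably carrying human EP2 under a CMV promoter; the protocol text gives 20 µM as final concentration; 100% = response of wells given 1 µM PGE2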
Furin inhibitor = human furin inhibition; inhibition, % at 20 µM or 30 µM; AID 463115; P09958; 0.061% of 220,000 active; purified furin, fluorogenic substrate cleavage; in the data active means inhibition above about 25%
Pf gametocyte = inhibitors of late stage P. falciparum gametocyte viability. P. falciparum stage V gametocytes, ATP luminescence, 24 h. 0.065% of 150,000 active. AID 743093. inhibition, % at 10.9 µM;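 active means inhibition above the mean plus 3 SD of compounds within the control limits, set per campaign, cut at about 38% in these data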;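 further: 0% = DMSO wells and 100% = medium only without gametocytes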
HSV augment = HSV replication enhancement. AID 1956. 0.005% of 220,000 active. HSV replication augmentation in cells, fold increase. maximum fold increase; in the data active means maximum fold increase above about 1.5; inconclusive means no clear call, values can overlap the other calls; tested in PC3 cells
* hit, by the source's call; i = inactive; ? = inconclusive; / = not tested or not shown; ! = not active in a repeat.

SMILES	PGE2 EP2 inh	EP2 mod	Furin inhibitor	Pf gametocyte	HSV augment
O=C(NC(=S)Nc1cccc(Cl)c1N1CCCCC1)c1ccc2c(c1)OCCO2	4	2	-4	-3	i
Cc1ccc(S(=O)(=O)N2CCN(Cc3ccccc3)CC2)c(C)c1N(C)S(=O)(=O)c1ccccc1	9	-18	-6	42*	i
O=C(C[n+]1ccc2ccccc2c1)c1ccc2ccc3ccccc3c2c1	59*	24	/	/	/
CC(C)(C)n1nc(Cc2cccc3ccccc23)c2c(N)ncnc21	-1	/	/	-10	i
CC(=O)c1sc(-c2ccccc2)cc1NS(=O)(=O)c1ccccc1	81*	-21	1	-2	i
CN(C)CCn1nc(-c2cccnc2)oc1=O	4	-2	/	/	/
CC(C)N1CC=C2C(C1)C(c1ccc(Cl)cc1)C(C#N)=C(N)C2(C#N)C#N (centres undefined)	10	79*	/	/	/
CCN1/C(=C/c2ccc3cc(OC)ccc3[n+]2CC)Sc2cc(C)ccc21	64*	-94	/	/	/
CCn1c(-c2csc3c2CCCC3)n[nH]c1=S	4	6	-12	-6	i
COc1ccc(N=c2oc3ccccc3cc2C(=O)NCc2ccco2)cc1	11	78*	/	/	/
CC(C)C1=C[C@@]23CC[C@@H]4[C@](C)(CCC[C@@]4(C)C(=O)O)[C@@H]2C[C@@H]1[C@H](C(=O)O)[C@@H]3C(=O)O	50*	5	/	/	/
Cc1ccc(CNC(=O)c2ccc(N3CCC4(CC3)CC(c3cccc(Br)c3)=NO4)c(N)c2)cc1	/	/	/	7	/
COc1ccc(CCNC(=O)CSC2=Nc3ccccc3C3=NC(C(C)C)C(=O)N23)cc1OC (centres undefined)	/	8	-11	/	/
CCCOC(=O)c1ccc(OC(=O)c2ccco2)cc1	5	3	-5	5	i
OCCNc1nc(N2CCCC2)nc(N2CCCC2)n1	12	15	-9	/	i
CCc1ccc(-c2csc(NC(=O)C3CCCO3)c2C(=O)OC(C)C)cc1 (centres undefined)	6	57	-3	/	i
O=C(Nn1c(C2CCCCC2)nc2ccccc2c1=O)c1cccc(F)c1	10	21	/	/	/
CCCCOC(=O)Nc1ccc(N2CCOCC2)cc1	9	0	-18	14	i
CC(=O)Nc1cc(-c2ccc(Cl)cc2)nn1-c1ccccc1	3	-19	28*	/	i
CN(C)N=Nc1ccc(-c2cn(Cc3ccccc3)cn2)cc1	/	/	/	-1	/
CCc1ccc2nc(SCC(=O)NCC3CCCO3)c(C#N)cc2c1 (centres undefined)	6	-26	-23	/	i
Oc1cc(CN2COc3ccccc32)c(O)cc1CNC1CCCCC1	118*	2	/	/	/
O=C(c1ccccc1)N1CCN(c2ncnc3c(-c4ccccc4)nsc23)CC1	9	-50	-23	23	i
COc1ccc(CNC(=O)C2CC(C)=C(C)CC2C(=O)O)cc1 (centres undefined)	6	-12	-24	-7	i
C=CCn1c(Cc2ccccc2)n[nH]c1=S	13	9	-25	12	i
SMILES	PGE2 EP2 inh	EP2 mod	Furin inhibitor	Pf gametocyte	HSV augment
COc1ccccc1NC(=O)c1ccc2c(c1)N(Cc1cc(C)ccc1C)C(=O)C(C)(C)O2	15	64*	/	/	/
COc1cc(CCc2ccc3c(c2)OCO3)oc(=O)c1	17	63*	-30	/	i
CCOC(=O)CCN(Cc1cccs1)S(=O)(=O)c1ccc(F)cc1	5	43	-25	-15	i
Cn1c(=O)n(Cc2ccccc2F)c2ccccc21	8	30	-9	/	i
COc1ccc2c(c1)c1ccc3c(c1n2C)C(=O)C=CC3=O	62*	-36	-13	/	i
COC(=O)c1ccc(-n2c(C)ccc2-c2ccccc2)cc1	10	60	-14	/	i
COc1cc(O)c(C(=O)/C=C/c2ccc(OC)c(O)c2)c(OC)c1	57*	-3	/	/	/
COc1ccc(CC(=O)N/N=C/c2ccc(C)s2)cc1	/	/	/	-8	/
Nn1c(Cc2ccc(F)cc2)n[nH]c1=S	3	29	-32	-10	i
O=C1CC(N(O)c2ccccc2)C(=O)N1Cc1ccccc1 (centres undefined)	9	-17	-21	0	i
CC(C)NC[C@@H](O)c1ccc(O)c(O)c1	9	80*	-13	/	i
Cc1cc(NCCCOC(C)C)n2c(nc3ccccc32)c1C#N	28	0	/	/	/
COc1ccc2oc(C(=O)OCc3c(C)noc3C)c(C)c2c1	5	-23	-28	-10	i
O=C(c1cccs1)N(Cc1ccco1)c1nc(-c2ccccc2)cs1	10	32	/	/	/
Cc1sc2nc(SCc3ccc(C(=O)O)cc3)n(Cc3ccco3)c(=O)c2c1C	6	82*	-9	28	i
CCC(Sc1ncccc1C(=O)O)C(=O)N1CCCC1 (centres undefined)	5	17	28*	/	i
Cc1nnc(N2CCCCC2)c2ccccc12	18	11	-27	/	i
CCc1nnc(NS(=O)(=O)c2ccc(NC(=S)NC(=O)/C=C/c3ccc(OC)cc3)cc2)s1	104*	-9	-19	-15	i
CCCNC(=S)N(Cc1cc2c(C)cc(C)cc2[nH]c1=O)C1CCCCC1	6	61*	/	/	/
Cc1[nH]nc(SCC(=O)NC2CCCC2)c1[N+](=O)[O-]	7	20	-11	-3	i
CCC(C)Sc1nc2c(c(=O)n(C)c(=O)n2C)n1Cc1ccc(Cl)cc1 (centres undefined)	7	70*	/	/	/
S=c1[nH]nc(C2CCCCC2)n1/N=C/c1ccc(Br)s1	7	63*	-14	-39	i
Cc1cc2cc3c(cc2nc1SCC(=O)c1ccccc1)OCO3	13	70*	/	/	/
CCN(CC)S(=O)(=O)c1ccc(C(=O)NCCSc2c[nH]c3ccccc23)cc1	10	-31	-9	/	i
O=c1oc2ccccc2cc1-c1nc(-c2cccs2)cs1	8	61*	-10	7	i
SMILES	PGE2 EP2 inh	EP2 mod	Furin inhibitor	Pf gametocyte	HSV augment
O=C(Nc1ccc(-c2cn3ccccc3n2)cc1)c1cc(Br)ccc1O	45*	-20	/	/	/
COc1ccc2[nH]c(=O)c(CN(Cc3ccc(C)cc3)C(=O)Nc3ccccc3OC)cc2c1	8	61*	/	/	/
NCCCn1cnc2ccccc21	7	12	-12	6	i
S=c1nc(COc2ccccc2)[nH]c2ccccc12	19	66*	/	/	/
Cc1n[nH]c(C)c1N=Nc1ccc(Br)cc1	6	-8	-4	20	i
COc1ccc2nc(NC(=O)c3cccc(-c4cc5ccccc5oc4=O)c3)sc2c1	13	8	-18	49*	/
CCOC(=O)N1CCN(C(=O)c2ccc(NC(=O)CC)cc2)CC1	3	14	3	12	i
